{"source": "PubChem BioAssay", "note": "A number with no mark means an inactive call. The rule behind the calls is not given here.", "data": [{"assay": "blockers of DNA damage checkpoint Chk1 activation – imaging, HeLa, hydroxyurea, phospho-Chk1 nuclear intensity, primary screen (AID 1187); note: test concentration not given here", "settings": "hydroxyurea-induced phospho-Chk1 immunofluorescence imaging, higher = more signal", "values": [{"smiles": "CN(C)CCCCNC(=O)[C@H]1C[C@H]2C(=O)NCC(=O)N2[C@H]1c1ccc(O)cc1", "z-score": -0.186}, {"smiles": "CC(C)=CCCC(C)=CC(O)C1C=CC2C(=O)NC(=O)C2N1Nc1ccc(Cl)cc1Cl", "note": "(stereo not given)", "z-score": 0.848}, {"smiles": "COc1cc(OC)c(C(O)C2C=CC3C(=O)N(c4ccccc4)C(=O)C3N2Nc2ccc(C(C)C)cc2)cc1Br", "note": "(stereo not given)", "z-score": -0.639}, {"smiles": "CCN(CC)c1ccc(N2CC=CC34O[C@@H]5C=CCCOC(=O)C5[C@H]3C(=O)N(C(C)CO)[C@@H]4C2=O)cc1", "note": "(stereo not given in full)", "z-score": 0.865}, {"smiles": "CCOC(=O)C1=CCC(c2cc3ccccc3[nH]2)N(CCN2CC(C(=O)OCC)=CCC2c2cc3ccccc3[nH]2)C1", "note": "(stereo not given)", "z-score": -0.497}, {"smiles": "COc1ccc([Si](C)(C)[C@H]2[C@H](CC(=O)N3Cc4ccccc4C[C@H]3CO)O[C@@]3(C(=O)N(C)c4c(Br)cc(C)cc43)[C@@H]2C)cc1", "z-score": -0.569}, {"smiles": "CN1C(=O)[C@@H]2[C@@H](CC(COc3ccccc3)=C3[C@@H](CCc4ccccc4)OB(O)C[C@@H]32)C1=O", "z-score": 0.768}, {"smiles": "CN1C(=O)C2C(C1=O)C1C=C(CCCO)C2C(C2CC2)N1Cc1cccc(OC(F)(F)F)c1", "note": "(stereo not given)", "z-score": -0.0667}, {"smiles": "COc1ccc(C(=O)Nc2cccc(CN3C(=O)[C@]4(O[C@H](CC(=O)N5Cc6ccccc6C[C@H]5CO)[C@@H]([Si](C)(C)c5ccc(OC)cc5)[C@@H]4C)c4ccccc43)c2)cc1", "z-score": 0.835}, {"smiles": "CN(C)C(=O)[C@@]1(Cc2ccccc2CN=[N+]=[N-])COC(c2ccc(OCCCO)cc2)=N1", "z-score": -0.521}, {"smiles": "COc1ccc(C(=O)Nc2cccc(CN3C(=O)[C@@]4(O[C@@H](CC(=O)N5CCC[C@H]5CO)[C@H]([Si](C)(C)c5ccc(OC)cc5)[C@H]4C)c4ccccc43)c2)cc1", "z-score": 0.071}, {"smiles": "O=C(NCCN1CCOCC1)[C@@H]1c2ccccc2C(=O)N(Cc2ccccc2C(F)(F)F)[C@H]1c1ccc(CO)cc1", "z-score": 0.371}, {"smiles": "C=CC1c2cc(O)c(OC)cc2CCN1C", "note": "(stereo not given)", "z-score": 0.468}, {"smiles": "COC(=O)[C@@]1(Cc2ccc(OC)cc2)[C@H]2c3cc(C(=O)N4CCCC4)n(Cc4ccc(Cl)c(C(F)(F)F)c4)c3C[C@H]2CN1C(=O)c1ccccc1", "z-score": -0.559}, {"smiles": "COc1ccc(C(=O)Nc2ccc3c(c2)[C@@]2(O[C@H](CCO)[C@@H]([Si](C)(C)c4ccc(OC)cc4)[C@@H]2C)C(=O)N3Cc2ccccc2)cc1", "z-score": 0.518}, {"smiles": "Cc1ccc(S[C@]2(C(=O)NCc3ccccc3)CC(=O)N(Cc3ccccc3C(F)(F)F)[C@@H]2c2ccc(CO)cc2)cc1", "z-score": -0.393}, {"smiles": "CC1CC/C=C\\[C@H]2OC34C=CCN(c5ccc6ccccc6c5)C(=O)[C@H]3N(C(C)CO)C(=O)[C@@H]4C2C(=O)O1", "note": "(stereo not given in full)", "z-score": -0.228}, {"smiles": "Cc1ccc(N2C(=O)c3ccccc3[C@](C)(C(=O)NCCCN(C)C)[C@@H]2c2ccc(CO)cc2)nc1", "z-score": -0.321}, {"smiles": "CCCC[C@H]1OB(O)C[C@H]2C1=C(COc1ccccc1)C[C@H]1C(=O)C=CC(=O)[C@H]12", "z-score": -0.274}, {"smiles": "CC(C)C(=C=CC[C@H](O)c1ccccc1OCCO)C[C@H](O)COCc1ccccc1", "z-score": -0.371}, {"smiles": "COC(=O)[C@@]1(Cc2ccc(OC)cc2)[C@H]2c3cc(C(=O)N4CCCC4)n(Cc4ccc(C(F)(F)F)nc4)c3C[C@H]2CN1C(=O)c1ccccc1", "z-score": 0.712}, {"smiles": "Cc1ccc(F)cc1S(=O)(=O)N[C@H]1CCN(Cc2ccc(OC(C)C)cc2)C1", "z-score": 0.581}, {"smiles": "CC(C)C(=C=CC[C@H](O)c1ccccc1OCCO)C[C@H](O)c1cc(Cl)cc(Cl)c1O", "z-score": 0.353}, {"smiles": "C=C1C(=O)C=C2CN(C(=O)c3ccccc3)[C@@](Cc3ccc(OC)cc3)(C(=O)OC)[C@@H]12", "z-score": 0.354}, {"smiles": "COc1ccc(C(=O)Nc2ccc(CN3C(=O)[C@@]4(O[C@@H](CCn5cc(CCO)nn5)[C@H]([Si](C)(C)c5ccc(OC)cc5)[C@H]4C)c4ccccc43)cc2)cc1", "z-score": -1.13}]}]}
